SMILES strings stand for the structures. Results filed as inconclusive are left out. Activity calls are given as the source filed them. Calls follow the shape of the full dose curve.
% is scaled to controls: 0 for no effect and ±100 for the full control effect.

One assay deals with Acetylcholinesterase (Homo sapiens) (UniProt P22303). In words: Acetylcholinesterase (AChE) small molecule antagonists: colormetric cell-based qHTS assay (AID 1347395). Also: nearly all actives have a fitted effect of over 30% in size. The following applies: SH-SY5Y cells AChE activity, colorimetric (Ellman); series mostly up to 115 µM; activity, negative = inhibition: at the top concentration. The method in brief: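 After overnight attachment at 37 C, SH-SY5Y cells get 30 min compound exposure; detection cocktail (acetylthiocholine, DTNB) then incubates 90 min at 37 C, and absorbance reflects AChE-generated thiocholine.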
Acetylcholinesterase (Homo sapiens), sequence (P22303 whole entry, looked up): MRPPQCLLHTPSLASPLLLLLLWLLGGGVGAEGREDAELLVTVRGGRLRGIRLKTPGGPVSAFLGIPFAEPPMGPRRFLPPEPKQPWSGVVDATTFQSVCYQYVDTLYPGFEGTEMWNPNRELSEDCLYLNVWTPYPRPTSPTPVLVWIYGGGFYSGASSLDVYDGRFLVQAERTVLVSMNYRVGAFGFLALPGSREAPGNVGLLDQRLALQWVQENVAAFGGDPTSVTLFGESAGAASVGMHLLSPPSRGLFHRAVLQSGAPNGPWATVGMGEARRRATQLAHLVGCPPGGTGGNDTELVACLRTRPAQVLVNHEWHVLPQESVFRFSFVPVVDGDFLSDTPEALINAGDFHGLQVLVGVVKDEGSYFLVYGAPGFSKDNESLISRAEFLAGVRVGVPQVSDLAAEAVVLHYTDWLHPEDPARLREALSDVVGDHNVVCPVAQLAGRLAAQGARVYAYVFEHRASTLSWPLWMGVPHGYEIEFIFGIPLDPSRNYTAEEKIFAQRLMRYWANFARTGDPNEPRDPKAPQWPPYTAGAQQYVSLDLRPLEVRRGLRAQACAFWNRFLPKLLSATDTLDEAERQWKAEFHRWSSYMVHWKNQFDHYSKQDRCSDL
A general note: Quantitative high-throughput screening tests each substance at several concentrations.
As to `C=CCOc1nc(OCC=C)nc(OCC=C)n1`, the “activity, negative = inhibition” value is 1.02% (inactive).

In the case of `C=CC1CC2C=CC1C2` (stereo not drawn), the “activity, negative = inhibition” value is -0.409% (inactive).

As to `CCOC(=O)CC(=O)c1cc(F)c(Cl)nc1Cl`, the “activity, negative = inhibition” value was 2.03% (inactive).

`Cc1ccc(Cl)cc1Cl`: the “activity, negative = inhibition” value was -1.55% (inactive).

Regarding `CC(C)=CCC/C(C)=C\C#N`, the “activity, negative = inhibition” value is -17.3% (inactive).

In the case of `COc1cc2nc(Cl)nc(N)c2cc1OC`, the “activity, negative = inhibition” value is -0.589% [at 52.9 µM] (inactive).

Consider `C=CCCCCCCCCC(=O)OCCCC`, for which the “activity, negative = inhibition” value is -0.606% (inactive).

With `CCC(C)(Oc1ccc(C2(c3ccc(OC(C)(CC)C(=O)O)cc3)CCCCC2)cc1)C(=O)O` (stereo not drawn), the “activity, negative = inhibition” value was -0.671% [at 52.9 µM] (inactive).

Take `CCOC(=O)[C@H](CCc1ccccc1)N[C@@H](C)C(=O)N1Cc2cc(OC)c(OC)cc2C[C@H]1C(=O)O`: the “activity, negative = inhibition” value was -2.2% [at 52.9 µM] (inactive).

Turning to `C[C@@H](O)[C@H](N)C(=O)O`, the activity, negative = inhibition is 2.29% [at 23.6 µM] (inactive).

For the molecule `C=CCON/C(CCC)=C1\C(=O)CC(C)(C)C(C(=O)OC)=C1O`, the “activity, negative = inhibition” value was 0.754% (inactive).

In the case of `CC(C)=CCC[C@H](C)CCO`, the “activity, negative = inhibition” value is 1.5% (inactive).

On to `CC(=O)Nc1ccc(S(N)(=O)=O)cc1`, for which the “activity, negative = inhibition” value is 2.33% (inactive).

Turning to `NCC[C@H](O)C(=O)N[C@@H]1C[C@H](N)[C@@H](O[C@H]2O[C@H](CN)[C@@H](O)[C@H](O)[C@H]2O)[C@H](O)[C@H]1O[C@H]1O[C@H](CO)[C@@H](O)[C@H](N)[C@H]1O`, the activity, negative = inhibition is -3.35% [at 0.435 µM] (inactive).

As for `CC(=O)Nc1cccc(N)c1`, the “activity, negative = inhibition” value was 1.13% (inactive).

With `C[C@H]1NCc2cc(-c3ccc4c(=O)c(C(=O)O)cn(C5CC5)c4c3OC(F)F)ccc21`, the result was inactive.

Consider `Cc1cccc([N+](=O)[O-])c1C(=O)O`, for which the “activity, negative = inhibition” value is 0.979% (inactive).

For `COCCOC(=O)C1=C(C)NC(C)=C(C(=O)OC/C=C/c2ccccc2)C1c1cccc([N+](=O)[O-])c1` (stereo not drawn), the “activity, negative = inhibition” value was 3.41% [at 52.9 µM] (inactive).

The target is the same in another assay. Kind of assay: Acetylcholinesterase (AChE) small molecule antagonists: enzyme-based qHTS assay (AID 1347397). Also: nearly all actives have a fitted effect of over 55% in size. The conditions noted are these: Potency: AChE enzyme activity inhibition; outcome: AChE enzyme activity inhibition; series mostly up to 115 µM; activity change, negative = inhibition: at the top concentration. The method in brief: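 Colorimetric DTNB readout of acetylthiocholine hydrolysis, 10 min at room temperature, after 30 min room-temperature exposure of 50 mU/mL recombinant human enzyme to compound; DMSO vehicle control.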
`O=C(O)c1c2ccccc2cc2ccccc12`: the “activity change, negative = inhibition” value was -0.817% (inactive).

Turning to `Cc1onc(-c2c(Cl)cccc2Cl)c1C(=O)N[C@@H]1C(=O)N2[C@@H]1SC(C)(C)[C@@H]2C(=O)O`, the “activity change, negative = inhibition” value is 0.546% [at 53 µM] (inactive).

As to `CC(C)CCCCOC(=O)c1ccccc1C(=O)OCCCCC(C)C`, the “activity change, negative = inhibition” value is -3.67% (inactive).

Take `CC1(C)[C@@H](O)CC[C@]2(C)[C@H]3C(=O)C=C4[C@@H]5C[C@@](C)(C(=O)O)CC[C@]5(C)CC[C@@]4(C)[C@]3(C)CC[C@@H]12`: the “activity change, negative = inhibition” value was 0.0011% (inactive).

For `CC(C)c1cccc(C(C)C)c1NC(=O)NS(=O)(=O)c1cc(C(C)(C)O)co1`, the “activity change, negative = inhibition” value is 0.395% (inactive).

For the molecule `CC(=O)OCC(=O)[C@@]1(OC(C)=O)[C@@H](C)C[C@H]2[C@@H]3C[C@H](F)C4=CC(=O)C=C[C@]4(C)[C@@]3(F)[C@@H](O)C[C@@]21C`, the “activity change, negative = inhibition” value is 1.34% [at 53 µM] (inactive).

For `C=CCCCCCCCCCCCC`, the “activity change, negative = inhibition” value was 0.684% (inactive).

For `NC(=O)c1ccccc1C(N)=O`, the “activity change, negative = inhibition” value was -0.273% (inactive).

Take `O=Cc1ccc(F)cc1`: the “activity change, negative = inhibition” value was -0.516% (inactive).

Consider `O=C1Cc2ccccc2N1c1c(Cl)cccc1Cl`, for which the “activity change, negative = inhibition” value is -0.387% (inactive).

As to `Cc1c[nH]c(=S)[nH]c1=O`, the “activity change, negative = inhibition” value is 0.954% (inactive).

For `CCOC(=O)CS`, the “activity change, negative = inhibition” value was 5.84% (inactive).

`Nc1nc(-c2ccccc2)cs1`: the “activity change, negative = inhibition” value was -2.18% (inactive).

In the case of `CCCCCCCCCCCCN(CCCCCCCCCCCC)CCCCCCCCCCCC`, the “activity change, negative = inhibition” value is 1.15% (inactive).

Take `COC(C)(C)CC(C)=O`: the “activity change, negative = inhibition” value is 0.263% (inactive).

In the case of `Cc1ccc(N(CCO)CCO)cc1`, the “activity change, negative = inhibition” value is -0.273% (inactive).

`O=S(O)CO`: the “activity change, negative = inhibition” value was 6.21% (inactive).

Regarding `Cc1nc(C)nc(N2C[C@@H](C)N(c3ccnc([C@@H](C)O)n3)[C@@H](C)C2)n1`, the “activity change, negative = inhibition” value was -0.517% [at 53 µM] (inactive).

Consider `CC(O)CN(CCCN(C)C)CCCN(C)C` (stereo not drawn), for which the “activity change, negative = inhibition” value was 0.996% (inactive).

With `OCCc1ccncc1`, the “activity change, negative = inhibition” value is -2.47% (inactive).

For `CCOC(=O)[C@@H](C)Oc1ccc(Oc2nc3ccc(Cl)cc3o2)cc1`, the “activity change, negative = inhibition” value is -3.05% (inactive).

Turning to `C=CCOc1nc(OCC=C)nc(OCC=C)n1`, the “activity change, negative = inhibition” value is 0.256% (inactive).

With `C=CC1CC2C=CC1C2` (stereo not drawn), the “activity change, negative = inhibition” value is -0.407% (inactive).

As for `CCOC(=O)CC(=O)c1cc(F)c(Cl)nc1Cl`, the “activity change, negative = inhibition” value is 0.273% (inactive).

Consider `Cc1ccc(Cl)cc1Cl`, for which the “activity change, negative = inhibition” value was 1.01% (inactive).

In the case of `CC(C)=CCC/C(C)=C\C#N`, the “activity change, negative = inhibition” value is 1.94% (inactive).

`COc1cc2nc(Cl)nc(N)c2cc1OC`: the “activity change, negative = inhibition” value is -1.08% [at 53 µM] (inactive).

Regarding `C=CCCCCCCCCC(=O)OCCCC`, the “activity change, negative = inhibition” value was 0.141% (inactive).

As to `CCC(C)(Oc1ccc(C2(c3ccc(OC(C)(CC)C(=O)O)cc3)CCCCC2)cc1)C(=O)O` (stereo not drawn), the “activity change, negative = inhibition” value was 0.904% [at 53 µM] (inactive).

`CCOC(=O)[C@H](CCc1ccccc1)N[C@@H](C)C(=O)N1Cc2cc(OC)c(OC)cc2C[C@H]1C(=O)O`: the “activity change, negative = inhibition” value is 0.554% [at 53 µM] (inactive).

For `C[C@@H](O)[C@H](N)C(=O)O`, the activity change, negative = inhibition is 0.985% [at 23.6 µM] (inactive).

As to `C=CCON/C(CCC)=C1\C(=O)CC(C)(C)C(C(=O)OC)=C1O`, the “activity change, negative = inhibition” value was 1.4% (inactive).

Turning to `CC(C)=CCC[C@H](C)CCO`, the “activity change, negative = inhibition” value is -0.353% (inactive).

Consider `CC(=O)Nc1ccc(S(N)(=O)=O)cc1`, for which the “activity change, negative = inhibition” value was 0.66% (inactive).

Take `NCC[C@H](O)C(=O)N[C@@H]1C[C@H](N)[C@@H](O[C@H]2O[C@H](CN)[C@@H](O)[C@H](O)[C@H]2O)[C@H](O)[C@H]1O[C@H]1O[C@H](CO)[C@@H](O)[C@H](N)[C@H]1O`: the activity change, negative = inhibition is 0.773% [at 0.435 µM] (inactive).
